Source: PubChem BioAssay
The sample as a whole holds a higher share of hits than the screen did.
Tgondii IFNg: blocks Toxoplasma gondii growth in the presence of IFN-gamma; AID 1259416; activity change, negative = inhibition, % (no concentration beside the values); 69,000 compounds, 3.8% hits; Toxoplasma gondii growth in IFN-gamma-treated host cells; hits give low values; in the data active = activity change below about -70%, passing the limit was not always enough;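 note: host cells are HeLa cells infected with Toxoplasma gondii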
The depositor's hits bear a star; ! = a repeat was not active.

SMILES | Tgondii IFNg
CCOc1ccc(NC(=O)N2CCN(Cc3nc(-c4ccc(C)cc4)oc3C)CC2)cc1 | 1.3
CC(C)(C)c1ccc(-c2nc(-c3ccc(Cl)cc3)no2)cc1 | -22.9
O=C(NCCc1csc(-c2ccccc2)n1)C1CCN(C(=O)COc2ccccc2)CC1 | -45.9
CCSc1nc(CC(=O)N(C)Cc2ncc(C)[nH]2)cs1 | 1.4
c1ccc2c(NC3=NCCCCS3)cccc2c1 | -14.5
O=C(Nc1cnn(-c2ncncc2N2CCCC2)c1)C1CCCC1 | 110.7
Cc1cc(NC(=O)CNC2CCN(Cc3ccccn3)CC2)ccc1Cl | -29.9
O=C(NC1CC1)c1cncc(NS(=O)(=O)c2ccc(F)cc2)c1 | 75.0
Cc1ccccc1CC(=O)Nc1ccc(-c2nc(-c3ccccc3)co2)cc1 | -38.7
CCOc1cccc(C2c3[nH]c4ccccc4c3CCN2C(=O)c2cccc(OC)c2)c1 (centres undefined) | -103.5*
CCOCC(=O)N1CCO[C@]2(CCC[C@@H]2COCc2ccccn2)C1 | 3.6
Cc1ccc(-c2cccc(-n3cnnc3)c2)c2cccnc12 | -19.2
COc1ccc(Cl)cc1NC(=O)Cn1ncc2c(N3CCN(c4ccccn4)CC3)ncnc21 | -91.8*
CC(=O)Nc1ncc(-c2cccc(C3CCCN(C(=O)OC(C)(C)C)C3)n2)s1 (centres undefined) | -61.4
COC(=O)c1c(NCc2ccc(C(F)(F)F)cc2)c2cc(F)ccc2[nH]c1=O | -64.5
CC(=O)N1CC(=O)N(c2ccccc2)CC12CCN(C(=O)c1cccnc1)C2 (centres undefined) | 7.7
CS(=O)(=O)c1ccc(C(=O)Nc2ccccc2)cc1 | 48.7
Cc1nc(N2CCCC2)nc2c1CCN(c1ncccn1)CC2 | 352.9
Cc1ccc(-c2nnc(-c3ccccc3)n2-c2ccc(C)cc2)cc1 | -3.0
CCOC(=O)c1c(NC(=O)c2ccco2)sc(C)c1C | -3.0
NC(=O)c1csc(-c2ccc(F)cc2F)n1 | -107.4*
CCS(=O)(=O)N1CCC2(CC1)OC(=O)C(C)=C2C(=O)Nc1cccc(Cl)c1Cl | 17.1
CCC(C(=O)NCCCN1CCCC1)n1c2ccccc2c2cnn(C)c(=O)c21 (centres undefined) | -39.4
O=C(Nc1cccnc1)c1cc(-c2cnc(-c3ccccc3)nc2)cn1CC1CC1 | -77.5*
Cc1ccc(C)c(-c2[nH]ncc2CN(C)Cc2cnn(C)c2C)c1 | -1.1
SMILES | Tgondii IFNg
CCN(CC)c1ncnc2c1cnn2CC(=O)NCc1ccc2c(c1)OCO2 | -64.4
Clc1ccc(/C=C2\CCCC3C2=NNC3c2ccc(Cl)cc2)cc1 (centres undefined) | -92.3*
COC(=O)C1(Cc2ccccc2F)NC(=O)CC2CCC1N2Cc1ccccc1 (centres undefined) | -77.3*
Cc1ccc(-c2nnc(N3CCC(C(=O)N4CCC(N5CCCCC5)CC4)CC3)o2)cc1 | -25.8
Cc1cccc(C2(CNC(=O)CCn3cnnn3)CCOCC2)c1 | 9.9
c1ccc(NCc2cnc3n2CCN(c2ncccn2)CC3)nc1 | -19.5
COCCN1CCOCC12CCN(C(=O)CC1CCCC1)CC2 | -3.4
CCCc1ccc(-c2nccn2CCc2nc(C)cc(=O)[nH]2)o1 | 1.3
CN(Cc1cn[nH]c1-c1ccccc1)C(=O)C(=O)c1ccco1 | 5.5
CCCCc1cn(CC2CCN(C(=O)C3CC=CCC3)CC2)nn1 (centres undefined) | -2.5
CC(=O)N1CCC(Cc2cnc(Br)cn2)C1 (centres undefined) | 6.5
Cc1cccc(OC2CCN(C(=O)CCNS(C)(=O)=O)CC2)c1 | 1.3
CC(C)Cc1ccc(S(=O)(=O)N2CCC3(CC2)Nc2cc(F)ccc2-n2cccc23)cc1 | -1.3
CC(NC(=O)Cc1nc2ccccc2[nH]1)c1ccc(O)c(F)c1 (centres undefined) | -4.3
CNC(=O)CN1CCC(Oc2cc3c(Nc4cccc(Cl)c4F)ncnc3cc2OC)CC1 | -66.3
COC(=O)c1c(NCc2cccc(OC)c2)c2cc(Cl)ccc2[nH]c1=O | -114.1*
O=C(NCC1Cc2cc(-c3cccnc3)cc(F)c2O1)C1CCCc2c1[nH]c1ccccc21 (centres undefined) | 8.1
CCCc1ncc(-c2ccncc2C)c(C2CCCN2C(=O)CCc2c(C)noc2C)n1 (centres undefined) | -5.0
CCOC1COC2(CCN(C(=O)c3cscn3)CC2)C1 (centres undefined) | 13.0
Cc1nc(CCNC(=O)Cc2noc3ccccc23)nc2c1CCCC2 | 19.8
COc1cc(C(=O)N2CCCC(c3n[nH]c(=O)n3-c3ccccc3)C2)ccn1 (centres undefined) | 52.3
Clc1ccc(-c2nc(N3CCOCC3)ncc2-c2ncc[nH]2)cc1 | -60.3
Cc1ccc(C(=O)Nc2ccc(CN3CCN(C)CC3)c(C(F)(F)F)c2)cc1C#Cc1cnc2[nH]ncc2c1 | -79.6*
CC(C)COCC1CN(Cc2ccsc2)Cc2ncn(C)c21 (centres undefined) | -0.1
Cc1ccc(O[C@@H]2C[C@@H]3CN(C(=O)c4cccn4C)CCN3C2)cc1 | -46.9
SMILES | Tgondii IFNg
CCN1CC2(CCC1=O)CCN(C(=O)c1ccncn1)CC2 | -25.2
Cn1ccnc1-c1nccn1Cc1ccc(CN2CCCC2)cc1 | 12.0
Cc1cc(Cc2cccc(F)c2)cc(C2CCN(C(=O)c3n[nH]c4c3CCCCC4)CC2)n1 | -110.6*
Cc1nc(C)c(C(=O)N2CCC(O)(Cn3ccnc3C)CC2)s1 | 39.3
Cc1cc(C)c(N2C(=O)C3C(c4ccccc4)C=CC(c4ccccc4)C3C2=O)c(C)c1 (centres undefined) | -98.8*
CC(C)c1cccc(NC(=O)Cn2ncc3c(N4CCN(c5ccccn5)CC4)ncnc32)c1 | -92.9*
C[C@@H]1CN([C@@H](C)CO)C(=O)c2cccc(NS(C)(=O)=O)c2O[C@H]1CN(C)Cc1ccc(-c2ccccc2)cc1 | -23.3
O=c1cccnn1CC1CN(c2ncccn2)Cc2nccn2C1 (centres undefined) | 3.8
CCc1[nH]c2ccc(CNc3ncc(F)c(N4CCOCC4)n3)cc2c1C | -48.1
CN1CC2(CCN(C(=O)c3csc(-c4cccnc4)n3)C2)OC1=O (centres undefined) | -5.3
Cn1ccnc1-c1cnc(NCc2ccccn2)nc1-c1ccco1 | 26.2
CC(=O)NC1=NN(C(C)=O)C(C)(c2ccccc2)S1 (centres undefined) | -76.8*!
COC(=O)c1c(NCc2ccccc2F)c2cccc(Cl)c2[nH]c1=O | -37.6
CNC(=O)c1ccc(-c2nc(CN3CCN(S(=O)(=O)c4ccc(OC)cc4)CC3)c(C)o2)cc1 | 13.6
COc1ccc(-n2c(Cc3ccccc3)nnc2SCC(=O)c2ccccc2)cc1 | -47.4
N#Cc1cnn(-c2ncnc3c2cnn3-c2ccccc2)c1N | -93.4*
COc1cccc(CNC(=O)c2nc3c(s2)CCN(C(=O)CC(C)C)CC3)c1 | 208.4
Cn1nc(-c2ccccc2)c2c1C[C@H]1CN(Cc3nccs3)C[C@H]21 | 1.0
COc1cccc(CN2C[C@@H]3CCN(C(=O)C4CCC4)CC[C@H]3S2(=O)=O)c1 | -90.7*
COCCC(=O)N1CC2CN(CCCc3ccccc3)C2C1 (centres undefined) | 71.0
Cc1ccc(NC(=O)Cn2ncc3c(N4CCN(c5ccccc5)CC4)ncnc32)cc1Cl | -53.5
Cc1cc(C)cc(NC(=O)CN2C(=O)CCc3cc(Br)ccc32)c1 | -39.5
Cc1ccc2c(c1)c1nc3ccccc3nc1n2C | -63.2
COC(=O)c1c(NCc2ccc(C)o2)c2cccc(Cl)c2[nH]c1=O | -61.7
CN(Cc1ccco1)Cc1cnc2n1CCN(S(C)(=O)=O)CC2 | 6.1
